Most compounds without a hit are left out; they make up all but 2.4% or so of the library.
WRN helicase inh – qHTS for Inhibitors of WRN Helicase; WRN helicase unwinding, fluorescent forked duplex, kinetic; 360,000 compounds, 0.46% hits; Potency, µM (doses to about 114 µM), for inactives: at the top dose activity change, negative = inhibition, most hits filed as inhibitors; note: % is set by controls: 0 for no effect and ±100 for the full control effect; nearly all actives have a fitted effect of over 55% in size
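Primary qHTS, 1536-well format. 20 nM WRN + compound, 15 min RT; start with 100 nM forked fluorophore/quencher duplex, 2 mM ATP (final); kinetic read ex 525/em 598 nm.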
Pol iota inh – qHTS for Inhibitors of Polymerase Iota | Pol iota fluorescent replication assay, 10 min | Potency, µM (highest dose often 115 µM), for the others: at the top dose activity, negative = inhibition, most hits filed as inhibitors | 390,000 compounds, 1% hits | AID 588590, 2011
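Fluorescent replication assay read twice, at 0 min and 10 min after adding 50 nM (final) substrate. Enzyme (10 nM) and compounds were first incubated 15 min at room temperature; enzyme-free buffer wells were negative controls.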
Pol beta inh – qHTS Assay for Inhibitors of DNA Polymerase Beta | P06746 | Pol beta primer extension/strand displacement, fluorescence kinetic | Potency, µM (series often up to 114 µM), without a hit: at the top dose activity change, negative = inhibition, actives largely listed as inhibitors | AID 485314, 2010 | 340,000 compounds, 1.3% hits; note: % is set by controls: 0 for no effect and ±100 for the full control effect
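10 nM enzyme + cpd, 15 min RT; start with substrate 50 nM final; read 0 min and after 10 min RT. Corrected, normalized data; 4-parameter Hill curve fit.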
FEN1 inh – qHTS Assay for the Inhibitors of Human Flap endonuclease 1 (FEN1); Potency, µM (series often up to 114 µM), inactives show at the highest dose activity change, negative = inhibition, actives largely listed as inhibitors; AID 588795, 2011; 390,000 compounds, 0.35% hits; Recombinant FEN1 flap cleavage, fluorescence, 15 min; note: % is set by controls: 0 for no effect and ±100 for the full control effect; nearly all actives have a fitted effect of over 65% in size
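Nuclease activity of 10 nM FEN1 was measured after 15 min of room-temperature exposure to titrated compounds, by adding 50 nM flap substrate and reading plates at 0 and 15 min.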
Pol eta inh – qHTS for Inhibitors of Polymerase Eta. DNA polymerase eta (Homo sapiens), Q9Y253. recombinant Pol eta, fluorescent DNA replication assay. Potency, µM (series often up to 114 µM), without a hit: top-dose activity change, negative = inhibition, actives largely listed as inhibitors. 390,000 compounds, 1.2% hits; note: % is set by controls: 0 for no effect and ±100 for the full control effect
Target sequence (Q9Y253 whole entry, looked up): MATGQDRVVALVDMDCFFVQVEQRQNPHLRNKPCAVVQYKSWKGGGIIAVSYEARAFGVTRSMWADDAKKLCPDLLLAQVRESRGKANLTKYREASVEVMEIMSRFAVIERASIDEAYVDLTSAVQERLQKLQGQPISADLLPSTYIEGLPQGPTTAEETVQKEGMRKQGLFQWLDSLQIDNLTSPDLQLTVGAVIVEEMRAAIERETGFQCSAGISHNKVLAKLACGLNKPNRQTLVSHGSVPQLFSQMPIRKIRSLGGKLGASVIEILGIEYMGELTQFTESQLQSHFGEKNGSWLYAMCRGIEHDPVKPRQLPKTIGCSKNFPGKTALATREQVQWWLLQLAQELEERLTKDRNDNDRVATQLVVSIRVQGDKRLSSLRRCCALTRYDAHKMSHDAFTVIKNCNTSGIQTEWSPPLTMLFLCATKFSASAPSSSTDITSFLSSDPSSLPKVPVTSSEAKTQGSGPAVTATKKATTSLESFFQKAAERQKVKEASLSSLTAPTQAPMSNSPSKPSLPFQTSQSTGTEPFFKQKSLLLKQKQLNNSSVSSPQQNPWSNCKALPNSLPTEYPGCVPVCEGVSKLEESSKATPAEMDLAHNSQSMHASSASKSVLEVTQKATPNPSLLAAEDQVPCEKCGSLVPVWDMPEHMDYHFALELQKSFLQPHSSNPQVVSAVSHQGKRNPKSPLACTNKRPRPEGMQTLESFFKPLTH
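Pol eta at 10 nM preincubated with compounds 15 min at room temperature; reaction started with fluorescent substrate (50 nM final) and read kinetically at 0 and 10 min.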
POLK inh – qHTS for Inhibitors of Polymerase Kappa; Potency, µM (highest dose often 107 µM), for inactives: at the highest dose activity, negative = inhibition, actives largely listed as inhibitors; AID 588579, 2011; 400,000 compounds, 0.53% hits; DNA polymerase kappa (Homo sapiens), Q9UBT6; purified Pol kappa, fluorescent DNA synthesis assay, 10 min; note: % is set by controls: 0 for no effect and ±100 for the full control effect
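Fluorescent qHTS in 1536-well format: enzyme (10 nM) and compound sat 15 min at room temperature before 50 nM substrate (final) was added. Signal taken at 0 and 10 min; no-enzyme buffer wells were negative controls.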
* = called active by the depositor; ? = inconclusive; . = not tested or not shown; [ ] = dose if it differs, or a comment. Calls come from the whole dose curve; as a rule, active = well fitted curve in the direction sought with a large enough effect; inconclusive = small, poorly fitted or top-dose-only effect, or another doubt; inactive = no such curve, though single readings can be large; an effect the other way counts as inactive or inconclusive. Potency is the fitted concentration of half-maximal effect.

SMILES | WRN helicase inh | Pol iota inh | Pol beta inh | FEN1 inh | Pol eta inh | POLK inh
Cc1sc2ccccc2[n+]1CCCCBr | . | ? | . | -2.2% | . | 9.4%
CCOc1ccc(NC(=O)c2nc(S(=O)(=O)Cc3ccc(F)cc3)ncc2Cl)cc1 | . | -11.9% | . | -27.4% | . | -4.7%
O=C(CCS(=O)(=O)c1ccccc1)Nc1ccc(Cl)cn1 | -9.1%[57.1 µM] | 17.4% | 31.6µM* | 0.8% | -4.2% | -17.0%
O=c1[nH]c(=O)n([C@@H]2O[C@H](CO)[C@@H](O)[C@H]2O)cc1F | . | -19.1% | . | -9.8% | . | -9.8%[19.4 µM]
Cc1cc(C)c2oc(-c3ccc(C)c(NC(=S)NC(=O)c4cccs4)c3)nc2c1 | -1.2% | -10.2% | 25.0% | 5.9% | 3.6% | -19.5%
O=C(O)c1cc(-c2ccco2)nc2ccccc12 | ? | 12.6µM* | 17.8µM* | 39.8µM* | 7.08µM* | 28.2µM*
COc1ccc([N+](=O)[O-])cc1C(=O)Nc1ccc(Cc2ccncc2)cc1 | -0.5% | 7.7% | 11.2µM* | -14.2% | 3.8% | -10.6%
COc1cccc(N2CCN(C(=O)c3ccc4nc[nH]c4c3)CC2)c1 | -11.4%[11.6 µM] | ? | 29.2% | -5.6% | 89.1µM* | -16.4%
CCOc1ccc(NC(=O)/C(C#N)=C/c2cn(CC(=O)O)c3ccccc23)cc1 | -21.1% | 98.8% | -9.1% | 10.9% | -18.3% | -16.7%
CCCCNC(=O)N1CCN(c2ccnc3cc(Cl)ccc23)CC1 | 50.1µM* | 28.2µM* | 1.6% | ? | ? | -3.3%
COc1cc(NC(=O)C(c2ccccc2)c2ccccc2)c(C(=O)O)cc1OC | -4.0% | 30.7% | 56.3% | -1.9% | -13.7% | -8.4%
CCCC(=O)O[C@]1(C(=O)CCl)[C@H](C)C[C@@H]2[C@H]3CCC4=CC(=O)C=C[C@]4(C)[C@@]3(F)C(=O)C[C@@]21C | . | . | . | . | . | -1.1%[19.4 µM]
Cc1ccc(OCC(=O)Nc2ccc(O)c(-c3nc4ccccc4o3)c2)cc1 | -0.9% | 11.0% | -12.2% | -6.6% | -12.7% | -8.8%
CC(=O)c1c(C)[nH]c(C(=O)OCC(=O)Nc2ncc(Cl)c(C)c2Cl)c1C | -19.8%[57.1 µM] | ? | ? | -13.8% | 89.1µM* | -29.8%
Cc1cc(S(=O)(=O)Nc2ccc(O)c(Sc3nc4ccccc4s3)c2)ccc1Cl | . | -5.6% | 5.3% | -15.4% | -10.8% | -8.1%
Cc1ccc(C(=O)O)cc1NC(=S)NC(=O)c1ccc(-c2ccc(Cl)cc2)o1 | -8.2%[11.6 µM] | -9.3% | 22.8% | -9.2% | 50.1µM* | -11.6%
CCCCC(CC)CCC(CC(C)C)OS(=O)(=O)O (configuration not stated) | . | . | . | . | . | 4.9%[19.4 µM]
C/C(=N\NC(=O)c1cc(O)ccc1O)c1cccc(NC(=O)c2ccc(Cl)cc2)c1 | 39.8µM* | 20µM* | 44.7µM* | ? | 22.4µM* | 50.1µM*
Clc1ccc(Sc2cc(Cl)c(Cl)cc2Cl)cc1 | . | . | . | . | . | -7.2%[60.1 µM]
COC(=O)c1ccccc1NC(=O)c1cc2ncc(Br)cn2n1 | -35.5% | ? | 44.7µM* | -9.6% | 7.08µM* | -20.3%
Cc1ccc(OCC(=O)Nc2ccc3c(c2)C(=O)NC3=O)cc1 | 0.8% | -7.5% | 31.6µM* | 8.2% | -5.3% | 4.1%
COCC(=O)OCC(=O)N1N=C(c2ccc(Cl)cc2)CC1c1ccco1 (configuration not stated) | -2.8% | 63.9% | -0.8% | -6.7% | -8.9% | -5.1%
O=c1cc(CSc2nnnn2-c2ccccc2)nc(Nc2ccc(F)cc2)[nH]1 | -21.2% | 44.7µM* | 44.7µM* | -7.4% | ? | ?
Cc1nnc(N/N=C/c2ccccc2O)n1N | -5.6% | 14.1µM* | -0.1% | 0.9% | -10.9% | -18.5%
CN(C)c1nc(Nc2ccc(F)cc2)nc(Oc2ccc(F)cc2)n1 | -9.1% | 0.7% | 7.9% | -14.5% | -9.3% | -9.7%
SMILES | WRN helicase inh | Pol iota inh | Pol beta inh | FEN1 inh | Pol eta inh | POLK inh
COc1cc(-c2ccc(-[n+]3nc(-c4ccccc4)nn3-c3ccc([N+](=O)[O-])cc3)c(OC)c2)ccc1-[n+]1nc(-c2ccccc2)nn1-c1ccc([N+](=O)[O-])cc1 | . | . | . | . | . | -2.0%[19.4 µM]
O=C(Nc1nc2nc(-c3ccccc3)cc(=O)n2[nH]1)c1ccc(F)cc1 | . | -6.4% | -1.6% | 13.3% | -7.3% | -22.3%
COc1ccc(-c2csc(NC(=O)CSc3n[nH]c(N)n3)n2)cc1 | -9.2% | 168.0% | 15.8% | -10.9% | -6.8% | -4.9%
OC(C[n+]1c(Cl)ccc2ccccc21)c1ccccc1 (configuration not stated) | . | ? | . | 12.9% | . | 1.8%
CCCCC/C=C\C\C=C/C=C/C=C/[C@@H](SC[C@H](NC(=O)CC[C@H](N)C(=O)O)C(=O)NCC(=O)O)[C@@H](O)CCCC(=O)O | . | . | . | . | . | 2.2%[19.4 µM]
O=C(Nc1cccc([N+](=O)[O-])c1)c1ccc2c(c1)C(=O)N(c1ccccn1)C2=O | -18.2% | -13.4% | 44.7µM* | -31.4% | -20.1% | -11.2%
O=c1c(-c2cccs2)nc2cnc(N3CCOCC3)nc2n1Cc1cccs1 | . | . | . | . | . | -2.5%[60.1 µM]
Cc1cc(NC(=O)Nc2ccc(N(C)C)cc2)c2cc(F)cc(F)c2n1 | . | . | . | . | . | 8.2%[60.1 µM]
COc1cc(OC)cc(C(=O)N2CCN(C(=O)COc3ccc4ccccc4c3)CC2)c1 | -6.5%[57.1 µM] | 70.8µM* | 13.2% | 7.2% | -10.2% | -7.5%
O=C1ON=C(c2ccccc2)/C1=C\c1ccco1 | -6.1% | 7.8% | 31.6µM* | 16.8% | -4.0% | -18.6%
CCSc1cc(N2CCCC2)nc(-c2ccc(C)cc2)n1 | 0.4% | ? | 0.3% | 89.1µM* | 3.8% | ?
COc1ccc(-n2cc3c(-c4cccc(Br)c4)nnc(C)c3n2)cc1 | ? | ? | 27.6% | 79.4µM* | -17.4% | -10.7%
COCCn1c(=O)c(CCc2ccccc2)nc2cnc(N(C)C)nc21 | . | . | . | . | . | -2.0%[60.1 µM]
COc1ccc(OC)c(/C=C/c2ccc3ccccc3[n+]2C)c1 | . | 25.6% | . | 44.7µM* | . | -11.2%
CSCC[C@H](NC(=O)[C@H](CO)NC(=O)[C@H](Cc1ccc(O)cc1)NC(=O)[C@@H](N)CO)C(=O)N[C@@H](CCC(=O)O)C(=O)N[C@@H](Cc1cnc[nH]1)C(=O)N[C@@H](Cc1ccccc1)C(=O)N[C@@H](CCCNC(=N)N)C(=O)N[C@@H](Cc1c[nH]c2ccccc12)C(=O)NCC(=O)N[C@@H](CCCCN)C(=O)N1CCC[C@H]1C(=O)N[C@H](C(=O)NCC(=O)N[C@@H](CCCCN)C(=O)N[C@@H](CCCCN)C(=O)N[C@@H](CCCNC(=N)N)C(=O)N[C@@H](CCCNC(=N)N)C(=O)N1CCC[C@H]1C(=O)N[C@H](C(=O)N[C@@H](CCCCN)C(=O)N[C@H](C(=O)N[C@@H](Cc1ccc(O)cc1)C(=O)N1CCC[C@H]1C(=O)O)C(C)C)C(C)C)C(C)C | . | . | . | . | . | -17.6%[12 µM]
Oc1c(/C=C/C=C/C=Nc2ccccc2)sc(=S)n1Cc1ccccc1 | -29.6% | 25.1µM* | -57.9% | -16.2% | ? | 79.4µM*
Cc1ccc(-c2cn(CCN)c(-c3ccncc3)n2)cc1 | -2.9%[11.6 µM] | 31.6µM* | . | -14.9% | -1.1% | -17.3%
Cc1cc(C(=O)Nc2sc3c(c2C#N)CCC3)no1 | -1.6%[11.6 µM] | ? | ? | 7.7% | 79.4µM* | -42.3%
COc1ccccc1C(=O)Nc1ccc(Cc2ccncc2)cc1 | 4.3% | 24.8% | 17.1% | 16.0% | -15.5% | -16.2%
CN(C)c1ccc(-c2cncnc2-n2ccnc2)cc1 | . | . | . | . | . | 0.5%[60.1 µM]
COc1ccc(S(=O)(=O)NNC(=O)Cc2csc(C)n2)cc1[N+](=O)[O-] | 2.4%[11.6 µM] | 50.1µM* | . | -2.0% | ? | ?
